Screens as filed in PubChem BioAssay.
Sampled rows, rich in hits. Any-hit rate of the full collection: about 19%.
KB-V1 MDR tox: KB-V1 MDR subline cytotoxicity | KB-V1 MDR cells viability, CellTiter-Glo, 72 h | Potency, µM (series often up to 46.1 µM), most hits filed as cytotoxic | 3.4% of 400,000 active; further: nearly all actives have a fitted effect of over 60% in size
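Compound-treated KB-V1 multidrug-resistant cells, 72 h, 37 degrees C; viability by CellTiter-Glo. Fitted qHTS curves give the values.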
TDP1 cell noCPT: qHTS for Inhibitors of human tyrosyl-DNA phosphodiesterase 1 (TDP1): qHTS in cells in absence of CPT | DT40 Tdp1-/- hTDP1 cells, no CPT, ATP luminescence, 48 h | Potency, µM (titrated, usually from 46.2 µM), usual class: inhibitors | 15% of 420,000 active; further: nearly all actives have a fitted effect of over 55% in size
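A cellular qHTS used chicken DT40 cells lacking endogenous Tdp1 but carrying stably transfected human TDP1. Compounds were applied without camptothecin, and cell growth kinetics were judged by ATP-dependent luminescence after ≥48 hr.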
HT1080 IDH1KD tx: kills HT-1080 cells with IDH1 knockdown; 2% of 360,000 active; AID 686971; Potency, µM (series often up to 46.1 µM), usual class: cytotoxic; HT-1080 IDH1 knockdown viability, ATP luminescence, 48 h
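HT-1080-IDH1KD cells (IDH1 knocked down), 750/well in RPMI with 5% FBS, treated with compound 48 h at 37 degrees C. Viability by CellTiter-Glo luminescence, normalised to DMSO and no-cell wells; concentration-response curves classed.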
HT1080-NT tox: kills 2HG-producing HT-1080-NT fibrosarcoma cells. 1.6% of 360,000 active. Potency, µM (series often up to 46.1 µM), usual class: cytotoxic. AID 686970. HT-1080-NT fibrosarcoma viability, CellTiter-Glo ATP luminescence, 48 h;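 further: NT is the 2HG producing partner of a matched IDH1 knockdown line; nearly all actives have a fitted effect of over 55% in size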
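A 48-hour cytotoxicity screen used HT-1080-NT cells plated 2 hours before compound delivery. ATP-based CellTiter-Glo luminescence measured viability, normalized to DMSO and no-cell controls.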
TDP1 cell CPT: growth inhibition of DT40 Tdp1-/-;hTDP1 cells with camptothecin (screen for TDP1 inhibitors); chicken DT40 Tdp1-/-;hTDP1 cells + 20 nM CPT, ATP luminescence, 48 h; Potency, µM (top dose mostly 46.2 µM), hits mostly inhibitors; 12% of 420,000 active; AID 686979; further: nearly all actives have a fitted effect of over 55% in size
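Chicken DT40 Tdp1-/- cells complemented with human TDP1, 400 cells/well, exposed to compounds plus 20 nM camptothecin for at least 48 h at 37 C; viability read as ATP content by CellTiter-Glo luminescence.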
KB-3-1 cytotox: kills parental KB-3-1 adenocarcinoma cells | KB-3-1 viability, CellTiter-Glo ATP luminescence, 72 h | Potency, µM (series often up to 46.1 µM), most hits filed as cytotoxic | 1.4% of 400,000 active | AID 1347075; further: nearly all actives have a fitted effect of over 60% in size
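Cytotoxicity measured as CellTiter-Glo luminescence after 72 h at 37 C. Compound titrations were pinned onto drug-naive KB-3-1 parental adenocarcinoma cells grown in DMEM with 10% FBS, and normalized data fitted to concentration-response curves.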
A number is an active result; n = inactive; u = inconclusive; x = no result shown; ! = not confirmed by another sample. The call rests on the fitted dose curve; in most records, active means well fitted curve in the direction sought with a large enough effect; inconclusive means small, poorly fitted or top-dose-only effect, or another doubt; inactive means no such curve, though single readings can be large; an effect the other way counts as inactive or inconclusive.

SMILES	KB-V1 MDR tox	TDP1 cell noCPT	HT1080 IDH1KD tx	HT1080-NT tox	TDP1 cell CPT	KB-3-1 cytotox
Cc1c(C(=O)Nc2ccc(F)c(F)c2)oc2ccc(S(=O)(=O)N3CCCCC3)cc12	7.3µM!	u	n	n	23µM	n
COc1ccc(OC)c(C2C(C(=O)c3ccccc3)=C(C)Nc3nc4ccccc4n32)c1 (stereo unspecified)	n	u	n	n	n	n
COc1ccc(CN2CCn3nc(C(=O)NC4CC4)cc3C2=O)cc1	n	n	n	n	n	n
COc1cc2c(cc1OC)CN(c1nc(CN3CCOCC3)nc3sc4c(c13)CCC(C)C4)CC2 (stereo unspecified)	n	15µM	u	u	12µM	u
Cc1cc(C)nc(Nc2nc(C(N)Cc3ccc(Cl)cc3)cs2)n1 (stereo unspecified)	u	18µM	15µM	21µM	18µM	n
O=C(CCS(=O)(=O)c1ccccc1)N(CCCN1CCOCC1)c1nc2c(F)cccc2s1	u	2.9µM	u	n	2.3µM	u
Cc1ccc(C(=O)NCC(c2ccco2)N2CCc3ccccc32)cc1 (stereo unspecified)	u	13µM	n	n	10.3µM	n
CCCOCc1cc(CN2CCN(c3cccc(Cl)c3)CC2)c(O)c2ncccc12	x	5.17µM	x	x	5.8µM	x
CCCCN1/C(=C/c2cccc[n+]2C)Sc2cc(NC(C)=O)ccc21	n	n	n	n	n	n
COc1ccc(CN2CCN(Cc3ccc(C(F)(F)F)cc3)CC2)cc1	n	23µM	n	n	u	u
O=C(Nc1ccccc1-c1nc2ccccc2s1)c1ccc(F)cc1	u	n	x	x	n	n
O=C(c1cccc(-c2nnc(-c3ccccc3)o2)c1)N1CCCCCC1	n	14µM	n	n	u	n
O=C1[O][Bi][O]c2ccccc21	x	n	x	x	n	x
COc1ccc([C@@]23Oc4cc(OC)cc(OC)c4[C@]2(O)[C@H](O)[C@H](C(=O)N(C)C)[C@H]3c2ccccc2)cc1	u	0.0092µM	0.164µM	u	0.0073µM	u
Cc1cc(C)n(CC(=O)NNC(=O)CC(C)c2ccccc2)n1 (stereo unspecified)	n	n	n	n	n	n
CN(Cc1cn(C)nc1-c1ccc(Oc2ccccc2)cc1)Cc1cnc2ccccn12	n	20.6µM	n	29.1µM	u	n
Cc1cc(NC(=O)c2cc(-c3ccc(Br)cc3)on2)nn1Cc1ccc(Cl)cc1	n	n	x	x	n	n
CN(C)c1ccc(-c2nc3ccc(Cl)cn3c2Nc2ccc3c(c2)OCCO3)cc1	n	15µM	x	x	u	n
Oc1cccc(Nc2nc(NCC3CCCO3)c3ccccc3n2)c1 (stereo unspecified)	18.4µM	14.6µM	n	u	16.4µM	u
Cc1cnc(NC(=O)c2ccc(F)c(S(=O)(=O)N3CCOCC3)c2)s1	18µM	u	n	n	u	n
COc1ccc(C(=O)Nc2ccc3c(c2)C(=O)c2ccccc2C3=O)cc1OC	n	u	n	n	10µM	n
O=C(C1CCCCC1)N(Cc1nc2sc3c(c2c(=O)[nH]1)CCCC3)Cc1cccs1	n	13µM	u	u	u	n
Cc1cccc(NC(=O)c2ccc3nccnc3c2)n1	n	n	n	n	u	n
C[C@@H]1CC[C@]2(C(=O)O[C@@H]3O[C@H](CO)[C@@H](O)[C@H](O)[C@H]3O)CC[C@]3(C)C(=CCC4[C@@]5(C)CC[C@H](O[C@@H]6OC[C@H](O)[C@H](O[C@@H]7O[C@H](CO)[C@@H](O)[C@H](O)[C@H]7O)[C@H]6O)C(C)(C)C5CC[C@]43C)C2[C@]1(C)O (stereo partly specified)	n	n	n	n	n	n
CCN(CC(=O)Nc1ccc2c(c1)CCC2)Cc1nc2ccccc2c(=O)[nH]1	n	8.2µM	n	n	3.66µM	n
SMILES	KB-V1 MDR tox	TDP1 cell noCPT	HT1080 IDH1KD tx	HT1080-NT tox	TDP1 cell CPT	KB-3-1 cytotox
O=C1NC2(CCN(Cc3ccccc3)CC2)Oc2ccccc21	n	n	n	n	n	n
CCc1ccc(C(=O)COC(=O)C(Cc2c[nH]c3ccccc23)NC(=O)c2ccc(Br)cc2)cc1 (stereo unspecified)	n	n	x	x	n	n
CN(C)c1ccc(-c2nn3c(C4CCCCC4)nnc3s2)cc1	n	23.1µM	n	n	16.4µM	n
CCOC(=O)c1sc(=NC(=O)c2ccc(C)cc2)n(C)c1C	n	u	n	n	n	n
Cc1cccc(NS(=O)(=O)c2ccc3c(c2)CCN3C(=O)CCC(=O)O)c1	n	n	n	n	n	n
O=C(CN1C(=O)NC2(CCCC2)C1=O)N1CCN(Cc2ccccc2)CC1	n	n	n	n	n	n
O=[N+]([O-])c1nn(-c2ccccc2)n(O)c1=NC1CCN(Cc2ccccc2)CC1	u	9.2µM	n	n	3.26µM	n
CC(C)(C)NNC(=S)Nc1cccc(C(F)(F)F)c1	n	1.2µM	10µM	n	3.3µM	n
O=C(NCC(=O)N1CCN(S(=O)(=O)c2ccccc2)CC1)c1ccc2ccccc2c1	12µM	u	n	n	n	n
O=C(C1COc2ccccc2O1)N1CCN(Cc2ccc(Br)cc2F)CC1 (stereo unspecified)	u	u	n	n	u	n
N#Cc1ccccc1NC(=O)C(=O)NCC(c1cccnc1)N1CCN(c2ccccc2)CC1 (stereo unspecified)	n	n	x	x	u	n
CCCCCCNC(=O)c1c(O)c2ccccc2[nH]c1=O	n	13µM	n	n	u	n
C[C@H]1CN([C@@H](C)CO)S(=O)(=O)c2ccc(Br)cc2O[C@@H]1CN(C)Cc1ccccc1	u	20.6µM	n	n	u	n
O=C(c1ccccc1)c1ccc(Cn2cc(CCCO)nn2)cc1	n	5.8µM	n	n	8.2µM	n
CCC(CC)c1nnc(NC(=O)C2CC(=O)N(c3ccc4c(c3)OCCO4)C2)s1 (stereo unspecified)	20.6µM	u	n	n	n	n
COc1ccc(-c2cn(-c3ccc(C)cc3C)c(=S)[nH]2)cc1OC	n	21µM	n	n	u	n
CCOc1ccc(NC(=O)Cn2cc(C(=O)c3ccccc3)c(=O)c3cc4c(cc32)OCCO4)cc1	u	n	x	x	n	n
Cc1cc(CC(C)C)n(-c2nc3ccccc3c(=O)n2OCC(=O)N(C)C)n1	n	n	n	n	n	n
Cc1nc(NC(=O)c2ccc(Cl)cc2)sc1Cc1ccc2c(c1)OCO2	4.6µM	3.7µM	6.5µM	10µM	4.1µM	9.2µM
